Data as given in PubChem BioAssay AID902 (National Center for Advancing Translational Sciences (NCATS), 2007).
The campaign covered roughly 130,000 compounds. About 1,900 (1.5%) were called active. Another 5% or so got no clear call; they are omitted. What follows is part of a selection rich in actives, with near analogues and random picks from the rest. Where a call stands in place of a potency, no number is given. A number with no mark means an inactive call. Calls follow the shape of the dose curve; as a rule, active = well fitted cell-killing curve with a large enough effect; inconclusive = small, poorly fitted or top-dose-only effect; inactive = no such curve, though single readings can be large or run the other way.

assay: qHTS Screen for Compounds that Selectively Target Cancer Cells with p53 Mutations: Cytotoxicity of p53ts Cells at the Nonpermissive Temperature; details: H1299-p53A138V viability at 39C, ATP luminescence, 24 h; series mostly up to 46.1 µM; also: nearly all actives have a fitted effect of over 55% in size
Potency is read from the fitted curve at half-maximal effect.

Row | Compound | Potency | activity change, negative = cell killing
1 | CCC1CCCCN1S(=O)(=O)c1ccc(NC(=O)c2cc(=O)c3ccccc3o2)cc1 (configuration not stated) | inactive | 
2 | COc1ccccc1Nc1c2c(nc3ccc(NC(=O)/C=C/c4cc(OC)c(OC)c(OC)c4)cc13)CCCC2 | 15.8 µM (active) | 
3 | Cc1cccc(Cn2c(SCc3ccc(C(=O)N4CCC(C)CC4)cc3)nc3ccncc32)c1 | inactive | 
4 | CC(C)c1ccc(NC(=O)c2cc(S(=O)(=O)N3CCc4ccccc4C3)ccc2F)cc1 | 31.6 µM (active) | 
5 | COC(=O)c1sc(NC(=O)c2ccc(OC)cc2OC)nc1C | 0.316 µM (active) | 
6 | Cc1cccc(NC(=O)CSc2ncc(-c3ccccc3)[nH]2)c1C | inactive | 
7 | CCCOc1ccc(C2c3c(-c4ccccc4O)n[nH]c3C(=O)N2Cc2cccnc2)cc1 (configuration not stated) | 12.6 µM (active) | 
8 | Cc1ccc(O)c(NC(=O)c2cc(-c3ccc(F)cc3)no2)c1 | inactive | 
9 | O=C(CC(c1cccs1)N1Cc2ccccc2C1=O)Nc1ccc(F)c(F)c1 (configuration not stated) | inactive | 
10 | O=C(Nc1cc(-c2nc3ccccc3o2)ccc1Cl)c1cc([N+](=O)[O-])ccc1N1CCOCC1 | inactive | 
11 | CCOc1ccc(CNC(=O)C2CCCN(S(=O)(=O)N(CC)c3ccc(OCC)cc3)C2)cc1 (configuration not stated) | inactive | 
12 | CCOc1ccc(/C(O)=C2/C(=O)C(=O)N(Cc3cccnc3)C2c2ccc(N(C)C)cc2)c(C)c1 (configuration not stated) | inactive | 
13 | CC(C)c1ccc(NC(=O)c2ccc(Cn3nc(N4CCN(c5ccccc5)CC4)ccc3=O)o2)cc1 | inactive | 
14 | Cc1cc(C(=O)COC(=O)CCCN2C(=O)c3ccccc3C2=O)c(C)n1C | inactive | 
15 | CC(C)CC(=O)NCC(c1ccc2c(c1)OCO2)N1CCN(c2ccc(F)cc2)CC1 (configuration not stated) | inactive | 
16 | COc1ccc(Cl)cc1NC(=O)CCC(=O)c1ccc(C)cc1 | inactive | 

Row | Compound | Potency | activity change, negative = cell killing
17 | c1ccc(Nc2nc(-c3ccncc3)cs2)nc1 | inactive | 
18 | Cc1cccc(OCC(=O)N(Cc2ccc(C(C)C)cc2)Cc2ccco2)c1C | inactive | 
19 | O=C(CN1C(=O)C2C3CCC(C3)C2C1=O)Oc1ccc2ccccc2c1 (configuration not stated) | inactive | 
20 | COC(=O)c1ccc(C2C(C(=O)Nc3ccccc3)=C(C)Nc3nc4ccccc4n32)cc1 (configuration not stated) | 12.6 µM (active) | 
21 | CCC(=O)Nc1cccc(C(=O)OCc2cc(=O)n3nc(CC)sc3n2)c1 | inactive | 
22 | COc1ccc(CCN2C(=O)c3[nH]nc(-c4ccccc4O)c3C2c2ccc(C)cc2)cc1OC (configuration not stated) | inactive | 
23 | CCn1nc(C(=O)OCC(=O)N2c3ccccc3CC2C)c2ccccc2c1=O (configuration not stated) | inactive | 
24 | CC1CCCN(S(=O)(=O)c2ccc3[nH]c(=O)cc(C(=O)NCCc4ccc(Cl)cc4)c3c2)C1 (configuration not stated) | inactive | 
25 | Cc1ccc2nc(CC(=O)c3ccc4ccccc4c3)c(=O)[nH]c2c1 |  | 2.32% [at 9.22 µM]
26 | Cc1ccc2c(c1)N(C(=O)CCC(=O)NCc1ccccc1F)CC(C)O2 (configuration not stated) | inactive | 
27 | O=C(CN1CCN(C2CCCCC2)CC1)Nc1ccccc1N1CCCCC1 | 15.8 µM (active) | 
28 | CCCc1nnc(NC(=O)c2cc(OC)cc(OC)c2)s1 | inactive | 
29 | Cc1ccc(CNC(=O)c2ccc(CS(=O)Cc3cccc(Cl)c3)o2)cc1 (configuration not stated) | inactive | 
30 | Cc1ccc(C(=O)Nc2ccc3[nH]c(=O)c(=O)[nH]c3c2)cc1 | inactive | 
31 | COc1ccccc1-c1cc(C(F)(F)F)nc(S(=O)(=O)CCCC(=O)Nc2ccc(F)cc2F)n1 | inactive | 
32 | O=S(=O)(c1ccc(C2CCCCC2)cc1)N1CCN(c2ccc(Cl)c(Cl)c2)CC1 | inactive | 
